Test results from PubChem BioAssay AID2283170 (EPA ToxCast).
Records with an inconclusive call do not appear. The source made the active and inactive calls. The calls were made as follows: active = hit-call score of the fitted dose curve at least 0.9, where 1 is the maximum; inconclusive = response in the unintended direction; inactive = score below 0.9.

Each compound was assayed against human Lymphocyte-cell Factor Kinase (Lck), LCK (gene 3932) (UniProt P06239) (assay: NVS_ENZ_hLck: NovaScreen (NVS) Enzymatic Assay for human Lymphocyte-cell Factor Kinase (Lck)).
human Lymphocyte-cell Factor Kinase (Lck), LCK (gene 3932), sequence (P06239 whole entry, looked up): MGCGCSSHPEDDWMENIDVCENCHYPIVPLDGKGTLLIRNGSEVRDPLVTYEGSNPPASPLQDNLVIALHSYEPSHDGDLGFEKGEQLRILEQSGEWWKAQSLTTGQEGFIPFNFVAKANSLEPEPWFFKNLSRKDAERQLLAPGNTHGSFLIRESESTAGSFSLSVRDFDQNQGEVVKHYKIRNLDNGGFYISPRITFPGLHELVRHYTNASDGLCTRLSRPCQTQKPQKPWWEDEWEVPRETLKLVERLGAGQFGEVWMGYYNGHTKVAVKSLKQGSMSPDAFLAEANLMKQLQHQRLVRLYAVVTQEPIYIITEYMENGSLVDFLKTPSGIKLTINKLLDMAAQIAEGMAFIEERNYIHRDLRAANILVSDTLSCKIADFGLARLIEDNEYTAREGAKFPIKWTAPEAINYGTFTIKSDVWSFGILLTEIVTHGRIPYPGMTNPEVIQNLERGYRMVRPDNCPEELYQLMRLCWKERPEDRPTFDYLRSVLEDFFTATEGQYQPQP
Method: NVS_ENZ_hLck is a biochemical, single-readout assay that uses extracted gene-proteins in a cell-free assay. Measurements were taken 1 hour after chemical dosing in a 384-well plate.NVS_ENZ_hLck is one of one assay component(s) measured or calculated from the NVS_ENZ_hLck assay. It is designed to make measurements of enzyme activity, a form of enzyme reporter, as detected with fluorescence intensity signals by Fluorescence and electrophoretic mobility shift technology.Data from the assay component NVS_ENZ_hLck was analyzed into 1 assay endpoint. This assay endpoint, NVS_ENZ_hLck, was analyzed in the positive analysis fitting direction relative to DMSO as the negative control and baseline of activity. Using a type of enzyme reporter, loss-of-signal activity can be used to understand changes in the enzymatic activity as they relate to the gene LCK. Furthermore, this assay endpoint can be referred to as a primary readout, because this assay has produced […] where this one serves a enzymatic activity function. To generalize the intended target to other relatable targets, this assay endpoint is annotated to the kinase intended target family, where the subfamily is non-receptor tyrosine kinase.
Binding assays used specific radioligands (tritiated, iodinated) with non-radioactive competitive displacement ligands in agonist or antagonist protocols (as indicated) and various reference compounds and inhibitors to titrate specific binding to receptors and transporters. Most enzyme assays (CYPs, kinases, phosphatases, proteases, HDACs) used recombinant protein and specific substrates (fluorescence mostly, some colorimetric and radioactive) and inhibitors, followed by a biochemical separation of substrate and product. All assays for the biochemical HTS were initially run in duplicate at a single concentration (10 uM for CYP450 assays and 25 uM for all others). Assay-chemical combinations meeting a pre-defined threshold (e.g., 30% inhibition and other criteria defined below) were then run in singleton concentration-response format with maximum concentration of 20 uM for CYPs and 50 uM for all others. Each assay was run with positive and negative controls, and concurrent controls on every plate. The follow-up (secondary) screen tested active chemical-pairs in concentration series, as well as a few additional assays not tested in the primary screen, some selected negative inactives, and several cases re-run in the concentration series for confirmatory purposes.

Row | SMILES | AC50 | outcome
1 | c1ccc(Nc2ccccc2)cc1 | 10.6 µM (active) | –
2 | O=C(Nc1ccc([N+](=O)[O-])cc1Cl)c1cc(Cl)ccc1O | – | inactive
3 | S=C([S-])NCCNC(=S)[S-].[Mn+2] | – | inactive
4 | c1ccc2[nH]c(-c3cscn3)nc2c1 | – | inactive
